The results in this text go back to PubChem BioAssay AID485313 (National Center for Advancing Translational Sciences (NCATS), 2010).

The structures appear in SMILES notation. Hit rate of the full screen: of about 320,000 compounds, about 7,600 (2.4%) were called active. Inconclusive results (about 3%) are left out. For the sample, actives were picked, then their nearest neighbours and some compounds at random. A number with no mark means an inactive call. The call rests on the fitted dose curve; in most records, active means well fitted activation curve with a large enough effect; inconclusive means small, poorly fitted or top-dose-only effect; inactive means no such curve, though single readings can be large or run the other way.
Potency means the concentration at half of the fitted maximal effect.

This test in a line: qHTS Assay for NPC1 Promoter Activators. Further: nearly all actives have a fitted effect of over 60% in size.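 On activation: reporter is driven by a mutant NPC1 promoter; % of control where 0% means no effect.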 As to conditions: Huh7 NPC1 promoter luciferase reporter, 24 h; series mostly up to 9.22 µM; activation: at the top concentration. The gist of the method:
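In 1536-well qHTS, Huh7 cells harboring an NPC1 promoter–luciferase construct received compound for 24 h; activation was quantified by luminescence following luciferase reagent addition.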
On the technique in general: In qHTS, concentration-response curves come from the screen itself.
`COc1cccc(NC(=O)c2ccc(Cn3cc([N+](=O)[O-])cn3)o2)c1`: the “activation” value is -0.132%.
On the same count and under the same terms, the value for `CCC(=O)c1ccc(OCC(=O)Nc2ccc(N3CCCCC3)cc2)cc1` was 1.3%.
On to `CC(=O)Nc1ccc(/C=N/NC(=O)c2cccs2)cc1`, for which the Potency was 2510 nM (active).
`CC(NC(=O)Nc1ccc2c(c1)OCO2)c1ccncc1` (centres undefined): the “activation” value is 0.67%.
For `Oc1ccc(N=Cc2sc3ccccc3c2Cl)cc1`, the “activation” value was -3.13%.
In the case of `CCCN(CC(=O)Nc1ccccc1C)C(=O)c1ccc2[nH]c3c(c2c1)CC(C)CC3` (centres undefined), the “activation” value is -1.21%.
In the case of `CCOc1ccc(C(O)Cc2nc3ccccc3n2C)cc1` (centres undefined), the “activation” value is 27.8%.
As to `CCn1c(SCC(=O)Nc2ccc3c(c2)OCCO3)nnc1C(C)C`, the “activation” value is 3.74%.
`CC(=O)Oc1ccc(-c2cccc(C(=O)N3CCCCC3)c2)cc1`: the “activation” value is 19%.
For `CC(NC(=O)c1cccc(S(=O)(=O)N2CCc3ccccc3C2)c1)c1ccco1` (centres undefined), the “activation” value is -1.49%.
Consider `Cc1ccc2[nH]cc(CCCN3C(=O)c4ccccc4C3=O)c2c1`, for which the “activation” value is -1.48%.
The same measure, in the same setting: the value for `C/C(=N\NC(=O)c1ccc(NS(=O)(=O)c2cccs2)cc1)c1ccc2ccccc2c1` was -5.94%.
Same read-out and setting: in the case of `Cc1ccc(C)c(NC(=O)c2ccc3nccnc3c2)c1` it was 17.9%.
On the same count and under the same terms, the value for `CN(C(=O)COC(=O)Cn1cnc2c1c(=O)n(C)c(=O)n2C)C1(C#N)CCCCC1` was -0.17%; that for `COc1ccc(C2Nc3ccccc3C(=O)N2c2ccc(F)cc2)cc1Cn1nnc2ccccc21` (centres undefined) was 14.1%; that for `Cc1ccc(NS(=O)(=O)c2ccc(F)cc2)nc1` was -1.77%.
With `CCN(CC(=O)Nc1ccc(OC)cc1)C(=O)CSCc1ccc(C)cc1`, the “activation” value is -3.4%.
Regarding `COc1ccc(C(=O)N2CCN(c3ccc(C(C)=O)cc3F)CC2)cc1S(=O)(=O)NC1CC1`, the “activation” value is 11.8%.
As to `COc1ccc(C2=NOC(COC(=O)c3ccc4ccccc4n3)C2)cc1` (centres undefined), the “activation” value was 1.95%.
In the case of `COc1ccccc1N1CCN(/N=C/c2ccc(O)cc2O)CC1`, the Potency was 2820 nM (active).
On to `Cc1ccc(CN2CC(C(=O)N3CCN(S(=O)(=O)c4ccccc4)CC3)CC2=O)cc1` (centres undefined), for which the “activation” value is 0.0419%.
Regarding `Cn1c(=NC(=O)c2cnccn2)sc2ccccc21`, the Potency was 2000 nM (active).
As to `O=C(COc1cccc(-n2cnnn2)c1)NCCC1=CCCCC1`, the “activation” value is -1.1%.
Same read-out and setting: in the case of `CCCCn1c(N)c(N(CCC(C)C)C(=O)COC(=O)c2cccnc2OCC)c(=O)[nH]c1=O` it was -3.86%.
Still for that read-out and setting: in the case of `COc1cc(C(=O)N2C(=O)c3cccc(N)c3C2=O)cc(OC)c1OC` it was -0.143%.
Take `CCN(CC)CCN1C(=O)C(=O)/C(=C(/O)c2ccc(OC)c(OC)c2)C1c1ccccn1` (centres undefined): the “activation” value is -1.38%.
With `CCC(C)N(C(=O)CSc1nnnn1-c1ccccc1OC)C1CCS(=O)(=O)C1` (centres undefined), the “activation” value was 4.75%.
As for `CC(C)Cc1cc(C(=O)NCCc2ccccc2)no1`, the Potency is 2820 nM (active).
With `O=C(c1cnn2ccccc12)N1CCc2ccccc21`, the Potency is 3160 nM (active).
With `Cc1cc(C)c2nc(NC(=O)C3CCCO3)sc2c1` (centres undefined), the Potency was 3980 nM (active).
Regarding `CC(=O)CCC(=O)c1ccc2ccccc2c1`, the “activation” value was 8.66%.
The same measure, in the same setting: in the case of `COc1cccc(CC(=O)Nc2ccc(-c3csc(C)n3)cc2)c1` it was 1.47%; in that of `N#CCC(=O)Nc1ccc(C(=O)OCC(=O)Nc2sc3c(c2C#N)CCCC3)cc1`, -0.499%.
`O=C(C(=O)N1CCc2ccccc2C1)N1CCc2ccccc2C1`: the “activation” value was 3.15%.
Still for that read-out and setting: in the case of `Cc1ccc(Oc2cnn(-c3ccccc3)c(=O)c2Br)cc1` it was -1.01%.
For `Cn1c(CCN2CCCCCC2)nc2cc(NC(=O)Nc3ccccc3)ccc21`, the Potency was 4470 nM (active).
`O=C(CSc1nc2ccccc2c(=O)n1CCCO)NC1CC1`: the “activation” value is -1.34%.
Regarding `C=CCSc1nnc(NC(=O)c2ccc(NC(C)=O)cc2)s1`, the “activation” value was 20.1%.
`O=C(O)c1[nH]c2ccccc2c1C(c1cccc(O)c1)c1c(C(=O)O)[nH]c2ccccc12`: the “activation” value is -0.0937%.
Consider `CCc1ccc(N(CC(=O)NCc2cccnc2)S(=O)(=O)c2ccccc2)cc1`, for which the Potency is 2820 nM (active).
Consider `NS(=O)(=O)c1ccc(CNC(=O)c2cccc(S(=O)(=O)N3CCc4ccccc43)c2)cc1`, for which the “activation” value is -4.31%.
Regarding `CC(=O)Nc1ccc(NC(=O)C(NS(=O)(=O)c2ccc3c(c2)OCCO3)C(C)C)cc1` (centres undefined), the “activation” value is -1.18%.
Regarding `CCN(CC(=O)NCc1cccs1)C(=O)/C=C/c1ccc(C)cc1`, the “activation” value is -0.296%.
`COc1ccccc1N1CC(C(=O)NCCN2C(=O)S/C(=C\c3cccnc3)C2=O)CC1=O` (centres undefined): the “activation” value is -4.37%.
Turning to `CCOc1ccc(OCc2cccc(C(=O)N(CC)CC)c2)cc1`, the Potency was 251 nM (active).
As to `O=C(CCNC(=O)c1ccc(Cl)cc1)NC1CCCc2ccccc21` (centres undefined), the “activation” value is -2.02%.
`CCCn1nc(C(=O)OCc2nc(N)nc(Nc3ccccc3C)n2)c2ccccc2c1=O`: the “activation” value is -0.194%.
On to `Cc1ccc(C(=O)/C=C/Nc2ccc(S(=O)(=O)Nc3onc(C)c3C)cc2)cc1`, for which the “activation” value was 5.8%.
On to `CCNC(=O)N1CCN(S(=O)(=O)c2ccc3c(c2)OCCCO3)CC1`, for which the “activation” value was 5.22%.
As to `Cc1nc(C)c(-c2csc(NCCc3ccccc3)n2)s1`, the “activation” value is 6.54%.
For `CCOc1ccc(NC(=O)N(CCC(C)C)C(C)c2ccco2)cc1` (centres undefined), the “activation” value was -0.897%.
With `O=c1c2ccccc2ncn1/N=C/c1ccccc1`, the Potency was 1000 nM (active).
In the case of `COc1ccc(NS(=O)(=O)c2cccc(C(=O)NCCc3ccc(S(N)(=O)=O)cc3)c2)cc1`, the “activation” value was 0.498%.
For the compound `CCOc1ccc(C(=O)NCC(=O)N2CCN(c3ccc(C(F)(F)F)cn3)CC2)cc1`, the “activation” value was -7.45%.
On to `CCOc1ccc(N/C=C/C(=O)c2cc(OC)c(OC)c(OC)c2)cc1`, for which the “activation” value was -10.5%.
Regarding `COC(=O)c1ccc(-c2c(-c3ccccc3)ncc3cc(OC)c(OC)cc23)cc1`, the “activation” value is 3.56%.
On to `Cc1ccc(-n2c(C)cc(/C=C(\C#N)C(=O)NCC3CCCO3)c2C)cc1` (centres undefined), for which the Potency was 3160 nM (active).
Take `Cc1cccc(C)c1NC(=O)COC(=O)c1c(C)nn(-c2ccccc2)c1C`: the “activation” value was -0.881%.
Regarding `Cc1nc2cc(NC(=O)Nc3cccc(F)c3)ccc2n1C`, the Potency is 100 nM (active).
`Cc1cccc(NC(=O)c2cccc(C(=O)Nc3cccc(C)c3C)n2)c1C`: the “activation” value was -3.28%.
`COc1ccc(S(=O)(=O)N2CCOCC2)cc1C(=O)Nc1nc2ccccc2s1`: the “activation” value was -5.34%.
Regarding `CCN(CC)CCCNC(=S)N(CCO)Cc1cc2cc3c(cc2[nH]c1=O)OCO3`, the “activation” value was -0.386%.
`O=C(NCCS(=O)(=O)NCc1ccc(F)cc1)c1ccccc1`: the “activation” value was 2.14%.
Take `O=C(Nc1nnc(SCc2ccc(Cl)cc2Cl)s1)C1COc2ccccc2O1` (centres undefined): the “activation” value was 0.802%.
